14-3-3 Bad PPI = disrupts binding of bovine 14-3-3 zeta to phospho-Bad peptide. P63103. inhibition, % at 21.7 µM. TR-FRET 14-3-3zeta/Dy647-pBad peptide displacement, 1 h. 220,000 tested, 0.71% active;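 active means inhibition above about 70%, limit read from the data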;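 further: 0% = full 14-3-3 plus peptide FRET controls and 100% = background without 14-3-3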
Efa HMGR inh = E. faecalis class II HMG-CoA reductase inhibition; 190,000 tested, 0.41% active; purified E. faecalis HMGR, NADPH absorbance 340 nm kinetic; inhibition, % at 10 µM;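 active means inhibition above a set limit, the median over all tested compounds plus 3 SD, cut at about 9.5% in these data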;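 further: enzyme runs in reverse so mevalonate oxidation gives rising NADPH absorbance; 0% = complete reaction with DMSO and 100% = background rate lacking mevalonate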
p47phox inh = blocks human p47phox regulatory protein of NADPH oxidases. p47phox/p22phox peptide binding, fluorescence polarization, 2 h. 220,000 tested, 0.53% active. inhibition, % at 24.7 µM. P14598;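 active means inhibition above about 30%, limit read from the data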;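 further: 0% = p47phox with labelled peptide and 100% = labelled peptide alone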
dFosB act = enhances mouse delta FosB homodimer DNA binding | P13346 | purified delta FosB, TAMRA-CDK5 oligo fluorescence polarization; percent of positive-control signal above neutral wells | activation, % at 25 µM | 340,000 tested, 0.99% active | AID 493131;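 active means mean activation above about 17%, with every replicate also reaching it, limit read from the data, passing the limit was not always enough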
Target sequence (P13346 whole entry, looked up): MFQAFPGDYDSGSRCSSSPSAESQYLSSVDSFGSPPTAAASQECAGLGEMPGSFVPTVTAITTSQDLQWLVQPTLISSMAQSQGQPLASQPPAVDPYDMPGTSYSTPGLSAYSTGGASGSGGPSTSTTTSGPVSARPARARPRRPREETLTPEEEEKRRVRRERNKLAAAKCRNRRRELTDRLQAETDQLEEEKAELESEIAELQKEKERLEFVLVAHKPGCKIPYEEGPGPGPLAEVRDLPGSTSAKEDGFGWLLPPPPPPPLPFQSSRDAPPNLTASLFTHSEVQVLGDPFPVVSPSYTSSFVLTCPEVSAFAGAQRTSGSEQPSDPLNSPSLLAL
An asterisk follows results filed as active; u = inconclusive; x = no result given; [ ] = dose if it differs, or a comment. Compounds with a hit are over-represented: about 1.9% of the library has one in this group of screens.

SMILES	14-3-3 Bad PPI	Efa HMGR inh	p47phox inh	dFosB act
CCN(CC(=O)NC1CCS(=O)(=O)C1)S(=O)(=O)c1cccc(C(C)=O)c1 (stereo not drawn)	0.1	-12.3	43.0*	1.6
Cc1c(Cl)c(-c2n[nH]c(=S)n2-c2ccc(F)cc2)nn1C	-8.3	11.0*	-0.1	1.1
c1ccc(-c2ccccc2-c2nc(-c3ccncc3)no2)cc1	9.0	-1.4	-9.9	-14.8
Nc1cc(N)nc(SCCOc2ccccc2F)n1	16.2	-2.0	-1.5	-4.3
CC1=Nc2cccc3cccc(c23)N1	-0.2	-2.6	157.5*	7.8
C=CCOCC(O)Cn1c(N2CCCC2)nc2c1c(=O)n(C)c(=O)n2C (stereo not drawn)	x	x	x	-4.6
CCCn1c(=N)n(CC(=O)c2ccco2)c2ccccc21	-4.8	-0.1	-10.0	1.8
CCN(Cc1ccccc1)c1ccc(/C=N/N=C(N)N)cc1	11.9	-4.4	47.0*	u
CC(=O)Nc1nnc(C2=COCCO2)o1	-6.0	10.5*	-3.3	-7.3
COc1ccc(NC(=O)c2cc(S(=O)(=O)N3CCCC3)ccc2OC)cc1	x	x	x	-7.1
Cc1c(NC2=NC(C)(C)Cc3ccccc32)c(=O)n(-c2ccccc2)n1C	-5.0	11.4*	10.5	5.8
COc1cc2nc(NC(=O)c3ccccc3)[nH]c(=O)c2cc1OC	2.8	-1.7	10.9	-10.0
CC(C)COc1ccc(C(=O)CCN2CCCCC2)cc1	79.0*	-13.6	-1.9	-5.1
CCOC(=O)c1sc(N)nc1C(C)(C)C	74.1*	-3.2	-11.1	-2.1
Cc1ccc(CNC(=O)COC(=O)CCCOc2ccc(Cl)cc2Cl)cc1	-5.7	-1.1	72.4*	-7.4
CN(C)CCCN(C(=O)c1ccc2c(c1)CCCC2)c1nc2ccc(F)cc2s1	-0.3	-7.2	-12.5	6.7
Cc1[nH]c2c(C)cccc2c1CC(=O)O	86.2*	-2.4	-10.8	2.4
COc1ccc(C(CNC(=O)CN2C(=O)NC3(CCCC3)C2=O)N(C)C)cc1 (stereo not drawn)	x	x	x	-0.6
COCCCNC(=O)CCc1c(C)nc2c(c(C)nn2-c2ccccc2)c1C	x	x	x	-1.8
O=C(NC1CCCC1)C(c1cccs1)N(C(=O)c1ccco1)c1ccc2c(c1)OCO2 (stereo not drawn)	-1.7	-5.3	-3.1	-4.0
Clc1ccccc1CSc1nnc(-c2ccncc2)o1	-10.7	-9.6	-2.1	-3.4
CCn1cc(C(=O)N[C@H](C(=O)NC(C)(C)CO)C(C)C)c(=O)c2cc3c(cc21)OCO3	x	x	x	-5.2
COc1ccc(NC2CCCN(C(=O)c3csc(C(C)C)n3)C2)cc1 (stereo not drawn)	x	x	x	-4.1
COc1ccc(C2(CNC(=O)Cc3ccccc3)CCCC2)cc1OC	3.7	2.0	-10.4	-5.7
COCCNC(=O)CSc1nc2ccc(N3CCOCC3)cc2c(=O)n1Cc1ccc(OC)cc1	0.5	-3.4	-5.2	-13.7
SMILES	14-3-3 Bad PPI	Efa HMGR inh	p47phox inh	dFosB act
CC(C)Oc1cccc(C(=O)NC2=NCCS2)c1	79.7*	-0.3	6.1	-2.2
CC(C)(C)c1ccc(C(=O)N2CCCN(C(=O)c3ccc(C(C)(C)C)cc3)CC2)cc1	-10.6	-1.4	1.6	-12.4
Cc1ccc(-c2nn(CC(=O)NCc3cc(-c4nn(C)c(=O)c5ccccc45)ccc3C)c(=O)c3ccccc23)cc1	71.7*	-2.4	59.2*	-5.4
CCC(c1ccccc1)C(CC)c1cc(O)c(O)c(O)c1 (stereo not drawn)	x	x	x	-4.3
N=c1c(S(=O)(=O)c2ccc(Br)cc2)cc2c(=O)n3ccccc3nc2n1C1CCCCC1	x	x	x	-1.0
O=[N+]([O-])c1ccc(NCCN2CCOCC2)c([N+](=O)[O-])c1	x	x	x	4.3
CSc1nc(Cl)c(C#N)c(-c2ccc(C)cc2)n1	77.2*	1.2	-3.4	-0.4
CC(C)OCC(O)CS(=O)(=O)Cc1ccccc1 (stereo not drawn)	11.2	-9.0	-3.0	2.8
c1ccc2cc3[nH]c(CN4CCOCC4)nc3cc2c1	0.9	10.2*	-0.7	0.4
COc1cc(/C=C2/NC(=O)N(CC(=O)Nc3ccc(C)cc3)C2=O)ccc1Oc1ccc([N+](=O)[O-])cn1	9.5	0.9	3.6	18.1*
Nc1nc(N2CCN(c3cccc(Cl)c3)CC2)n[nH]1	-8.1	1.2	2.1	2.1
CN1CCc2[nH]c3ccc(C(=O)NN)cc3c2C1	-11.8	-2.9	-3.2	20.4*
CCOC(=O)CCCCCN1C(=O)c2cccc3cccc(c23)C1=O	x	x	x	-4.1
COc1ccc(Nc2nc3ccc(OC)cc3s2)cc1	-11.4	5.3	-0.6	-3.5

Bioassay records from PubChem BioAssay.
